# ALOX12 inh: inhibitors of human 12S-lipoxygenase ALOX12; Potency, µM (top dose mostly 108 µM), for the others: at the highest dose activity change, negative = inhibition, usual class: inhibitors; P18054; purified 12hLO, xylenol orange hydroperoxide absorbance; 1.1% of 580,000 active; also: potency is read from the fitted curve at half-maximal effect
# Target sequence (P18054 whole entry, looked up): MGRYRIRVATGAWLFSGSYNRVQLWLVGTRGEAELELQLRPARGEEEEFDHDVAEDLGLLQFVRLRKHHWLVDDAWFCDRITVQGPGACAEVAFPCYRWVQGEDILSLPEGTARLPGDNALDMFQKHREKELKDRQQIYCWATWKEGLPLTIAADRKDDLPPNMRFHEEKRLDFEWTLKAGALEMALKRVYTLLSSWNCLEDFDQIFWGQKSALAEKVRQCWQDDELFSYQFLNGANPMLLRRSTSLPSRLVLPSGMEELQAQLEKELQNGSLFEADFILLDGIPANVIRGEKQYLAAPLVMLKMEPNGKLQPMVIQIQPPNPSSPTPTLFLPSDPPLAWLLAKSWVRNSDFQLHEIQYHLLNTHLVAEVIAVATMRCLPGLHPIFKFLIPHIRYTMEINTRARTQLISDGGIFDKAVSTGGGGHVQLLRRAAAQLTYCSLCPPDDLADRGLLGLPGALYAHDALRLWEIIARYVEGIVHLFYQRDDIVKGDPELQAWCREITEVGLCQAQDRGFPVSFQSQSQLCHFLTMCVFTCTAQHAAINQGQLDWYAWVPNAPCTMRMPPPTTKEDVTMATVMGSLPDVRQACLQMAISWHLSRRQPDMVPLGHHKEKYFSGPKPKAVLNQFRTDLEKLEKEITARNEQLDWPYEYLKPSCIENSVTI
#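 Hydroperoxide product was detected by ferrous iron/xylenol orange as the 573 to 405 nm absorbance ratio. Arachidonic acid at 40 uM (final) was turned over for 30 min at room temperature by 150 nM human 12hLO, pH 7.0 Hepes buffer, after 15 min compound preincubation.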
# HT1080NT lethal: kills 2HG-producing HT-1080-NT fibrosarcoma cells | 1.6% of 360,000 active | HT-1080-NT fibrosarcoma viability, CellTiter-Glo ATP luminescence, 48 h | Potency, µM (highest dose often 46.1 µM), for inactives: at the top dose activity, negative = less viability, actives largely listed as cytotoxic;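 also: NT is the 2HG producing partner of a matched IDH1 knockdown line; potency is read from the fitted curve at half-maximal effect; 0% = DMSO-treated cells and -100% = media-only wells without cells; nearly all actives have a fitted effect of over 55% in size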
#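 A 48-hour cytotoxicity screen used HT-1080-NT cells plated 2 hours before compound delivery. ATP-based CellTiter-Glo luminescence measured viability, normalized to DMSO and no-cell controls.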
# DT40 TDP1 CPT: growth inhibition of DT40 Tdp1-/-;hTDP1 cells with camptothecin (screen for TDP1 inhibitors) | chicken DT40 Tdp1-/-;hTDP1 cells + 20 nM CPT, ATP luminescence, 48 h | 12% of 420,000 active | Potency, µM (highest dose often 46.2 µM), for the others: at the top dose activity change, negative = growth inhibition, most hits filed as inhibitors; also: potency is read from the fitted curve at half-maximal effect; nearly all actives have a fitted effect of over 55% in size
#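 Chicken DT40 Tdp1-/- cells stably complemented with human TDP1 were seeded at 400 cells/well in medium containing 20 nM camptothecin, exposed to pin-transferred compounds, and grown at 37 °C for at least 48 hr. Viability was read as ATP luminescence.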
# IL1B secr inh: blocks inflammasome-driven IL-1 beta release. 4.7% of 360,000 active. activity change, % at 57.5 µM. THP-1 LPS/ATP IL-1B secretion, AlphaLISA, 16 h; stronger effect = lower value; in the data active = activity change below about -50%; inconclusive = mostly about -30% to -49%
#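 THP-1 cells pretreated 1 hr with compounds (up to 57.5 uM final), then stimulated with LPS (250 ng/mL final) plus ATP (1.25 mM final); secreted IL-1B measured by AlphaLISA after 16 hr, decreased signal indicating inhibition.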
# DT40 TDP1 no CPT: qHTS for Inhibitors of human tyrosyl-DNA phosphodiesterase 1 (TDP1): qHTS in cells in absence of CPT. DT40 Tdp1-/- hTDP1 cells, no CPT, ATP luminescence, 48 h. Potency, µM (titrated, usually from 46.2 µM), for the others: at the highest dose activity change, negative = growth inhibition, most hits filed as inhibitors. 15% of 420,000 active. AID 686978, 2013; also: potency is read from the fitted curve at half-maximal effect; nearly all actives have a fitted effect of over 55% in size
#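 Chicken DT40 Tdp1-/- cells stably complemented with human TDP1 were seeded at 400 cells/well with DMSO in place of 20 nM camptothecin. After compound pinning, cells grew at least 48 hr at 37 °C; viability read by CellTiter-Glo luminescence.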
# HT1080 IDH1KD tx: HT-1080 IDH1 knockdown cell toxicity (counter line). Potency, µM (titrated, usually from 46.1 µM), for the others: at the highest dose activity, negative = toxicity, actives largely listed as cytotoxic. AID 686971. 2% of 360,000 active. HT-1080 IDH1 knockdown viability, ATP luminescence, 48 h;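 also: potency is read from the fitted curve at half-maximal effect; 0% = DMSO wells and -100% = cell-free medium wells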
#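 After a 2 h attachment period, IDH1KD HT-1080 cells took pin-transferred compound for 48 h at 37 °C; ATP-based luminescence after 10 min room-temperature reagent incubation reported viability.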
# Starred values were filed as active, the others as inactive; u = inconclusive; x = not tested or not shown; [ ] = dose if it differs, or a comment. The sample as a whole holds a higher share of hits than the screen did. Unless noted, calls follow the shape of the dose curve; as a rule, active = well fitted curve in the direction sought with a large enough effect; inconclusive = small, poorly fitted or top-dose-only effect, or another doubt; inactive = no such curve, though single readings can be large; an effect the other way counts as inactive or inconclusive. Unless noted, % is scaled to controls: 0 for no effect and ±100 for the full control effect.
SMILES,ALOX12 inh,HT1080NT lethal,DT40 TDP1 CPT,IL1B secr inh,DT40 TDP1 no CPT,HT1080 IDH1KD tx
CN(C(=O)c1cc2ccccc2oc1=O)C(c1ccccc1)c1ccccc1,-18%,x,x,x,x,x
Cc1cc(CNC(=O)COc2ccc(F)cc2Cl)cc(C)c1O,-13%,-11%,-22%,-88*,-30%,-10%
Cc1cc(C)cc(NC(=O)c2cccc3c2C(=O)N(C2CCCCC2)C3)c1,-18%,16%,-2%,29,29%,0%
CCOC(=O)c1ccc(NC(=S)Nc2cccc(C)n2)cc1,u,-2%,u,19,u,-1%
Cc1ccc(Cl)cc1NC(=O)c1cc2c(=O)n3cccc(C)c3nc2n1C,-2%,x,0.58µM*,x,0.52µM*,x
Cc1ccc(S(=O)(=O)N2CN(CC3CCCO3)c3nc4ccccc4nc32)cc1 (stereo not given),u,1%,-15%,22,u,-10%
CCc1ccccc1Nc1ncnc2c1cnn2-c1ccc(C)cc1C,u,x,u,x,18µM*,x
CCOC(=O)Nc1ccc2c(c1)N(CCCN(C)C)c1ccccc1CC2,-21%,-25%,23µM*,-10,u,-4%
Cc1ccnn1CCC(=O)Nc1nn(C)c2cccc(N3CCOCC3)c12,-8%,x,x,x,x,x
O=C1CC(SCCc2nc3ccccc3[nH]2)C(=O)N1c1ccc(F)c(Cl)c1 (stereo not given),u,3%,-2%,11,-2%,1%
COCCOc1ccc(C(F)(F)F)cc1NC(=O)COC(=O)c1cc([N+](=O)[O-])ccc1N1CCOCC1,-6%,-4%,15µM*,-16,23µM*,1%
CCCCn1c(SCC(=O)Nc2ccc(OC)cc2)nc2c(oc3ccccc32)c1=O,1%,x,x,x,x,x
CCNC(=O)C1(C)CCN(Cc2ccc(-c3ccccc3)cc2)C1 (stereo not given),-6%,-25%,u,-8,21µM*,-19%
Cc1ccnc2c1ccc1cccnc12,-12%,u,1µM*,-86*,0.58µM*,u
COc1ccc(C(C(=O)NCc2ccccc2)N(Cc2cccnc2)C(=O)c2snc(C(N)=O)c2N)cc1OC (stereo not given),17%,-7%,-4%,0,-10%,-6%
Cc1ccc(NS(=O)(=O)c2ccc(C(=O)NCCCN3CCCC3=O)cc2)cc1,0%,-4%,u,23,u,-12%
N#C/C(=N\Nc1cccc(C(F)(F)F)c1)C(=O)c1ccsc1,u,4.6µM*,5.2µM*,u,5.8µM*,u
CCOc1ccccc1NC(=O)c1ccc2[nH]c(C)c(C)c2c1,2%,u,u,33,26µM*,u
CCOC(=O)CC(NS(=O)(=O)c1ccc2[nH]c3c(c2c1)CCCC3)c1ccccc1Cl (stereo not given),5%,x,18µM*,x,u,x
Cc1ccc(S(=O)(=O)Nc2ccc3ccccc3c2)cc1,u,-6%,u,u,u,-3%
Cc1cc(-c2ccnc(-n3ncc(C(=O)NCC4COCCO4)c3C)n2)c(C)s1 (stereo not given),11%,x,u,x,4.1µM*,x
CCOC(=O)N1CCN(C(=O)C[C@@H]2C[C@@]3(C(=O)OCC)CCC=C3N(Cc3ccccc3)C2=O)CC1,-3%,21%,-18%,-3,-5%,15%
Cc1cc(C)c2ccc3c(C)c(C)nc3c2[nH]1,8%,u,u,-1,21µM*,u
CCN(CC)C(=O)C1=C(C)N(Cc2ccccc2)C(=O)C(CC(=O)NCc2cccc3ccccc23)C1 (stereo not given),21%,-1%,u,-21,18µM*,-3%
CCCn1cnc2cc(NCc3ccc(OC)cc3OC)ccc21,7%,x,16µM*,x,23µM*,x
SMILES,ALOX12 inh,HT1080NT lethal,DT40 TDP1 CPT,IL1B secr inh,DT40 TDP1 no CPT,HT1080 IDH1KD tx
Cc1ccccc1/C=N/n1c(-c2cc(-c3ccccc3)n[nH]2)n[nH]c1=S,-10%,-2%,u,1,16µM*,-3%
CCOc1ccc(N=Cc2ccc3ccccc3c2)cc1,25%,1%,-15%,-9,-19%,10%
COc1ccc(S(=O)(=O)N2CCCCCC2)cc1NC(=O)c1c2c(nc3ccccc13)CCN(Cc1ccccc1)C2,-15%,4%,16µM*,-1,u,-3%
COC(=O)N/N=C/C(C)=C/c1ccccc1,7%,x,x,x,x,x
COc1ccc(C2=Nn3c(nnc3-c3ccc(OC)cc3)SC2)cc1,-7%,u,1.8µM*,2,1µM*,u
COc1ccc2[nH]cc(CCNc3ncnc4ccc(-c5ccc6c(c5)OCO6)cc34)c2c1,-23%,x,u,x,16µM*,x
Cc1nc2cc(NS(=O)(=O)c3ccccc3C(F)(F)F)ccc2o1,23%,x,x,x,x,x
CC(C)[C@@H](NC(=O)OC(C)(C)C)c1cc(C(=O)c2c(-c3ccccc3)[nH]c3ccccc23)c(N)s1,u,u,18µM*,u,18µM*,u
COc1cccc(CNC(=O)C2=C(c3ccccc3)c3cc(Cl)ccc3S(=O)(=O)N2C)c1,-1%,x,x,x,x,x
CN(/N=C/c1cc(Br)cc(Br)c1O)c1ccccc1,-19%,1%,2%,7,3%,-6%
CCOc1ccc(CCNC(=O)c2sc3nc4n(c(=O)c3c2C)CCCC4)cc1,-28%,x,u,x,u,x

# Bioassay records (PubChem)
